# In PubChem BioAssay (EPA / NIEHS):
# Results filed as inconclusive are left out. Activity calls are given as the source filed them. The calls were made as follows, unless noted: active = hit-call score of the fitted dose curve at least 0.9, where 1 is the maximum; inconclusive = response in the unintended direction; inactive = score below 0.9.
# How the values were obtained:
# [1] = target: human Protein Tyrosine Phosphatase Non-receptor Type 2 (PTPN2), PTPN2 (gene 5771) (UniProt P17706); experiment: NVS_ENZ_hPTPN2: NovaScreen (NVS) Enzymatic Assay for human Protein Tyrosine Phosphatase Non-receptor Type 2 (PTPN2) (AID 2283207)
# Summary of the method: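 Activity measured as fluorescence after mobility-shift separation of substrate and product, 1 h after compound. Duplicate single-point 25 uM primary testing, concentration series for actives; inhibition scored as signal loss relative to DMSO baseline.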
# [2] = target: rat Acetylcholinesterase (AChE), Ache (gene 83817) (UniProt P37136); experiment: NVS_ENZ_rAChE: NovaScreen (NVS) Enzymatic Assay for rat Acetylcholinesterase (AChE) (AID 2283233)
# Summary of the method: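 Compounds first screened at 25 uM in duplicate, then those passing threshold tested in concentration series up to 50 uM, against AChE from rat brain membranes. Enzyme activity read by absorbance at 0.33 h; inhibition scored versus DMSO.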
# [3] = target: Voltage-dependent N-type calcium channel subunit alpha-1B (Rattus norvegicus) (UniProt Q02294); experiment: NVS_IC_rCaChN: NovaScreen (NVS) Ion Channel Assay for rat Calcium Channel, Type N (CaChN) (AID 2283317)
# [4] = test system: rat Monoamine Oxidase, MAO-A, Peripheral (MAOAP), gene 29253; experiment: NVS_ENZ_rMAOAP: NovaScreen (NVS) Enzymatic Assay for rat Monoamine Oxidase, MAO-A, Peripheral (MAOAP) (AID 2283237)
# Summary of the method: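 Scintillation counting tracked MAO-A activity in a cell-free rat liver mitochondrial membrane prep, read 1.17 hours after compound addition. Single-point duplicate testing at 25 uM preceded concentration-response follow-up; activity was fitted relative to DMSO.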
# [5] = test system: rat Monoamine Oxidase, MAO-A, Central (MAOAC), gene 29253; experiment: NVS_ENZ_rMAOAC: NovaScreen (NVS) Enzymatic Assay for rat Monoamine Oxidase, MAO-A, Central (MAOAC) (AID 2283243);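 also: potency refers to inhibition seen as signal drop below DMSO baseline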
# Summary of the method: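 Enzyme from rat brain, cell-free radiodetection format. Counts taken at 1.5 h; activity fitted against DMSO baseline, loss of signal marking inhibition. Confirmatory concentration series followed the 25 uM duplicate screen.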
# [6] = target: human Tyrosine Protein Kinase Receptor Tie-2 (Tie2), TEK (gene 7010) (UniProt Q02763); experiment: NVS_ENZ_hTie2: NovaScreen (NVS) Enzymatic Assay for human Tyrosine Protein Kinase Receptor Tie-2 (Tie2) (AID 2283225)
# Summary of the method: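 Substrate and product were separated by mobility shift and detected by fluorescence after a 1-hour reaction with recombinant Tie2. Chemicals passing a 25 uM single-point screen were titrated to a maximum of 50 uM. Results were normalized to DMSO baseline.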
# [7] = target: rat Adenylate Cyclase, Forskolin Stimulated, Adcy5 (gene 64532) (UniProt Q04400); experiment: NVS_ENZ_rACFSKBinding: NovaScreen (NVS) Enzymatic Assay for rat Adenylate Cyclase, Forskolin Stimulated (AID 2283232)
# Summary of the method: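 Chemicals were first tested at 25 uM in duplicate, then hits run as concentration series with top concentration 50 uM. Enzyme source was rat forebrain membranes; radiometric filter read-out after 1 h, referenced to DMSO.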
# [8] = target: rat Monoamine Oxidase, MAO-B, Peripheral (MAOBP), Maob (gene 25750) (UniProt P19643); experiment: NVS_ENZ_rMAOBP: NovaScreen (NVS) Enzymatic Assay for rat Monoamine Oxidase, MAO-B, Peripheral (MAOBP) (AID 2283242)
# [9] = target: rat Monoamine Oxidase, MAO-B, Central (MAOBC), Maob (gene 25750) (UniProt P19643); experiment: NVS_ENZ_rMAOBC: NovaScreen (NVS) Enzymatic Assay for rat Monoamine Oxidase, MAO-B, Central (MAOBC) (AID 2283238)
# Summary of the method: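 Actives from a duplicate 25 uM screen went on to singleton concentration-response with a 50 uM maximum. Enzyme source was rat brain tissue MAO-B, assayed cell-free. Radiolabelled product was counted by scintillation 1.17 h post-dose, with signal loss relative to DMSO.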
# [10] = CCTE_Harrill_HTTr_Apoptosis_PRF_DMEM_12hr: (Pilot) CCTE's 12-hour Apoptosis Assessment for the High-Throughput Transcriptomics (HTTr) Platform, in MCF-7 cells cultured in phenol red-free DMEM + 10% charcoal-stripped fetal bovine serum, Harrill Lab (AID 2283985; active = hit-call score of the fitted dose curve at least 0.9, where 1 is the maximum; inactive = score below 0.9)
# Summary of the method: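 Caspase-3/7 activity by CellEvent Green high content imaging after 12 h compound exposure (eight concentrations) in MCF-7 grown in phenol red-free DMEM plus 10% charcoal-stripped serum; DMSO as baseline.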
# [11] = target: human Neonicotinoid receptor (NNR), CHRNA2 (gene 1135) (UniProt Q15822); experiment: NVS_LGIC_hNNR_NBungSens: NovaScreen (NVS) Ligand-Gated Ion Channel Assay for human Neonicotinoid receptor (NNR) (AID 2283313)
# Summary of the method: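 Compounds first screened in duplicate at 25 uM, then actives re-tested in single-replicate dose series up to 50 uM. Binding measured as displacement of specific radioligand from neuroblastoma membrane receptors after 2 h, scintillation read on filters.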
# [12] = target: Norway rat Vesicular Monoamine Transporter (VMAT2), neurotransmitter transporter, Slc18a2 (gene 25549) (UniProt Q01827); experiment: NVS_TR_rVMAT2: NovaScreen (NVS) Transporter Assay for Norway rat Vesicular Monoamine Transporter (VMAT2), neurotransmitter transporter (AID 2283376);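 also: actives lower the bound radioligand signal below the DMSO level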
# Summary of the method: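 Using rat forebrain membranes, specific radioligand binding to VMAT2 was measured by filtration and scintillation counting after 1 hour. Chemicals screened at 25 uM in duplicate, actives retested in concentration series, DMSO baseline.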
# Chain of rat Monoamine Oxidase, MAO-B, Peripheral (MAOBP), Maob (gene 25750) (P19643 whole entry, looked up): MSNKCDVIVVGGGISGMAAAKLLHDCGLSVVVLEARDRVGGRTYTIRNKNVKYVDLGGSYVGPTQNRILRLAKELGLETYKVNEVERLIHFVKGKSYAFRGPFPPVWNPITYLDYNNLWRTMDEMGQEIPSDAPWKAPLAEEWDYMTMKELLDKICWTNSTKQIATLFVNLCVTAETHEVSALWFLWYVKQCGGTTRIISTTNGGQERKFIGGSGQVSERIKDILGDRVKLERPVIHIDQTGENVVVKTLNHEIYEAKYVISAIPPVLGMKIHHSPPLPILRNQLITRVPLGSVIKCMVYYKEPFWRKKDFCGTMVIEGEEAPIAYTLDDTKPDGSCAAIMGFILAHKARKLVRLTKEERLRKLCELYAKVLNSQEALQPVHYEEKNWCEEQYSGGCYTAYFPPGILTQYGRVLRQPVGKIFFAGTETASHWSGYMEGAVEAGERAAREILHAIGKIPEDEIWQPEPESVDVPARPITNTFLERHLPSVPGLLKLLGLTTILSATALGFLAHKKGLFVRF
# Chain of rat Monoamine Oxidase, MAO-B, Central (MAOBC), Maob (gene 25750) (P19643 whole entry, looked up): as above
# Chain of Norway rat Vesicular Monoamine Transporter (VMAT2), neurotransmitter transporter, Slc18a2 (gene 25549) (Q01827 whole entry, looked up): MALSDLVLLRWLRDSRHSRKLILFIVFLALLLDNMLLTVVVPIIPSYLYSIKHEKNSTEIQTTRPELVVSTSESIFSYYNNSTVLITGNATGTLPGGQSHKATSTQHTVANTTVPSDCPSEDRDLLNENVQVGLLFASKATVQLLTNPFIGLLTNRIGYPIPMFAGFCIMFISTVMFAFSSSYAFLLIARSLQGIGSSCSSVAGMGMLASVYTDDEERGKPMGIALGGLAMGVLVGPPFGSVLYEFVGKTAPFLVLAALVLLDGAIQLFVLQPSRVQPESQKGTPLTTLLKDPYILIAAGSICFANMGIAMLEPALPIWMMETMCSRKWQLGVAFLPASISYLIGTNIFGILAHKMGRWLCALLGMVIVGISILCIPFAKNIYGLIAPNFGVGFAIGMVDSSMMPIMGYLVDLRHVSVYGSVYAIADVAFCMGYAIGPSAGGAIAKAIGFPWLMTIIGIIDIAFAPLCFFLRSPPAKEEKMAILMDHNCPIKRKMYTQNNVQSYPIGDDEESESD
# Chain of human Neonicotinoid receptor (NNR), CHRNA2 (gene 1135) (Q15822 whole entry, looked up): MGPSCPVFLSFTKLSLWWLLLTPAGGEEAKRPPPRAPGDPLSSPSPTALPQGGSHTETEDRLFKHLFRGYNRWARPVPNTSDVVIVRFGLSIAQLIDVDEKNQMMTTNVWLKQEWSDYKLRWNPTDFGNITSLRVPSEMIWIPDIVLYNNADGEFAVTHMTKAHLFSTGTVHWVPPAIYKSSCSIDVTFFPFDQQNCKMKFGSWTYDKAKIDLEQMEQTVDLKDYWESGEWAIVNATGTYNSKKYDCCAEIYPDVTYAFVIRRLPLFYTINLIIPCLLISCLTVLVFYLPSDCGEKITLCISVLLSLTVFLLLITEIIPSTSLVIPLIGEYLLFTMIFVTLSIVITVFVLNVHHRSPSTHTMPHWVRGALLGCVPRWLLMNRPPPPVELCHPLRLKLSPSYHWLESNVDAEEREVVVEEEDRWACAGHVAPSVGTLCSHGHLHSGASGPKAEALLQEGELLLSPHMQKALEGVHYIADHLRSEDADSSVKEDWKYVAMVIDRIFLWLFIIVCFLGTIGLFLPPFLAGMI
# Chain of human Protein Tyrosine Phosphatase Non-receptor Type 2 (PTPN2), PTPN2 (gene 5771) (P17706 whole entry, looked up): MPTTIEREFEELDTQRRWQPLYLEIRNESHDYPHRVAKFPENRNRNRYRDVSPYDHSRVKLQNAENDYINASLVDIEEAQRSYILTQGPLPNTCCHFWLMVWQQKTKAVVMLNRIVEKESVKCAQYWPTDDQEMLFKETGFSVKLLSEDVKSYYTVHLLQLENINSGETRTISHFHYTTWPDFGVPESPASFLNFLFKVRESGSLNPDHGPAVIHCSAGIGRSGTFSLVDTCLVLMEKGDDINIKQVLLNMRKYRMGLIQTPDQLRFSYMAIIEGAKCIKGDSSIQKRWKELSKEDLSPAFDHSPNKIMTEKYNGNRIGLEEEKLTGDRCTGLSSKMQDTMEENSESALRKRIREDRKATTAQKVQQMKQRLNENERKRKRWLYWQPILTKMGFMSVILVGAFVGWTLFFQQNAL
# Chain of rat Acetylcholinesterase (AChE), Ache (gene 83817) (P37136 whole entry, looked up): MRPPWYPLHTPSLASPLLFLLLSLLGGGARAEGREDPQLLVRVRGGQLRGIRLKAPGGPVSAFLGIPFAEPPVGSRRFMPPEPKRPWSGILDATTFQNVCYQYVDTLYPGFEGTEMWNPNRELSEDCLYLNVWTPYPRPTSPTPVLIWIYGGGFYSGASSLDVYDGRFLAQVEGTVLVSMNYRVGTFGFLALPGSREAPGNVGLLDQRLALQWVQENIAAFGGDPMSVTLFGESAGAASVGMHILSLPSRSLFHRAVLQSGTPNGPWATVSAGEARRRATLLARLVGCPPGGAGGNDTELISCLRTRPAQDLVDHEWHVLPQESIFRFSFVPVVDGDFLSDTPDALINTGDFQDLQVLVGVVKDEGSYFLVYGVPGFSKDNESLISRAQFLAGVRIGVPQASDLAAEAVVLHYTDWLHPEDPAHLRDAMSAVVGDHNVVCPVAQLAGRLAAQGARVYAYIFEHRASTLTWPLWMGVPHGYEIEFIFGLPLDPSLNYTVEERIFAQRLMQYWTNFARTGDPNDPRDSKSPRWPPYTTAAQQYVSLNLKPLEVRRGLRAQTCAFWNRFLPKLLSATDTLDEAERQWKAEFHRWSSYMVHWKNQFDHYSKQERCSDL
# Chain of human Tyrosine Protein Kinase Receptor Tie-2 (Tie2), TEK (gene 7010) (Q02763 whole entry, looked up): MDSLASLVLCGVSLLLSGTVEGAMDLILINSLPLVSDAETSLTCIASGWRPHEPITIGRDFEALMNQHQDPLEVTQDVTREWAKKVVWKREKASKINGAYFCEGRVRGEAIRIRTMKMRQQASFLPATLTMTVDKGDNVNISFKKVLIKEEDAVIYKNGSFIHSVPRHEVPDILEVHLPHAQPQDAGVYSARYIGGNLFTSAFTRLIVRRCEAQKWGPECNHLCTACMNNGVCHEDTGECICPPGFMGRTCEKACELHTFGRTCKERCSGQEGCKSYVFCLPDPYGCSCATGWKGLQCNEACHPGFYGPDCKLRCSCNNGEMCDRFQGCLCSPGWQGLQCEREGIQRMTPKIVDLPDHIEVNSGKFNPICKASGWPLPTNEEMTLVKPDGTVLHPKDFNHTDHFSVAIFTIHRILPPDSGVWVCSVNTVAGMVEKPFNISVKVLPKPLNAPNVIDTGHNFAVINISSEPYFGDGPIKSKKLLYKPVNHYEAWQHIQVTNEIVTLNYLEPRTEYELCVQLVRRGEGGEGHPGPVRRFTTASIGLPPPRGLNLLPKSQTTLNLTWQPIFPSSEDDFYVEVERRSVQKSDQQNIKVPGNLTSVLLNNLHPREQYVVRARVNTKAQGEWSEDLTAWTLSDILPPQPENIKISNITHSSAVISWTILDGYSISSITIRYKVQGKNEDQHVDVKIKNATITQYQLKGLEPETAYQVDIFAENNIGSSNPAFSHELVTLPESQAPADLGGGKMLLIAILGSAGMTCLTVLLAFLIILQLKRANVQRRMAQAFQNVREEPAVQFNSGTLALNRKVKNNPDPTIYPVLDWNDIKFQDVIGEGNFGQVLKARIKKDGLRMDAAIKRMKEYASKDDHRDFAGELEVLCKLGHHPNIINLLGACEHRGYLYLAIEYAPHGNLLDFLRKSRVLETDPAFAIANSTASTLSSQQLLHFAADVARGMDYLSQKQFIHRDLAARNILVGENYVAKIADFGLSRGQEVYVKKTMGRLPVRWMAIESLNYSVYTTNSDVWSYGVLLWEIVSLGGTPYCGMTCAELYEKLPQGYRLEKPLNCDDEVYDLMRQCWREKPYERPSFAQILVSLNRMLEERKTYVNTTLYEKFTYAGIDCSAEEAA
smiles,measurement,setting,value
COc1nc(C)nc(NC(=O)NS(=O)(=O)c2ccccc2OCCCl)n1,outcome,[1],inactive
CCCC(=O)OCCC(C)C,outcome,[2],inactive
same,outcome,[3],inactive
Nc1nc(N)c2nc(CNc3ccc(C(=O)N[C@@H](CCC(=O)O)C(=O)O)cc3)cnc2n1,AC50,[4],38.7 µM (active)
same,AC50,[5],0.889 µM (active)
CCCCOC(=O)CCCCC(=O)OCCCC,outcome,[6],inactive
O=c1[nH]sc2ccccc12,AC50,[7],16.2 µM (active)
same,AC50,[8],19.2 µM (active)
CCCCCCCCOC(=O)c1cc(O)c(O)c(O)c1,outcome,[9],inactive
CC/C(=C\C(=N/O)C(N)=O)C(C)[N+](=O)[O-] (configuration not stated),AC50,[9],37.8 µM (active)
same,outcome,[3],inactive
CC(C)C(=O)Nc1ccc([N+](=O)[O-])c(C(F)(F)F)c1,AC50,[4],10.4 µM (active)
same,outcome,[10],inactive
COC(=O)c1ccc(CNS(C)(=O)=O)cc1S(=O)(=O)NC(=O)Nc1nc(OC)cc(OC)n1,AC50,[8],35.5 µM (active)
Cc1c(C)c2c(c(C)c1O)CCC(C)(COc1ccc(CC3SC(=O)NC3=O)cc1)O2 (configuration not stated),AC50,[9],25 µM (active)
same,outcome,[10],inactive
Cc1[nH]cnc1C[C@H]1CCc2c(C)c3ccccc3n2C1=O,AC50,[8],22.2 µM (active)
same,outcome,[11],inactive
same,AC50,[12],0.755 µM (active)
CCCCN1C(=O)[C@@H]([C@H](O)C2CCCCC2)NC(=O)C12CCN(Cc1ccc(Oc3ccc(C(=O)O)cc3)cc1)CC2,outcome,[8],inactive
Cc1cc(SC2=C(O)C[C@@](CCc3ccc(N)cc3)(C(C)C)OC2=O)c(C(C)(C)C)cc1CO,outcome,[4],inactive
same,AC50,[11],13.1 µM (active)
CS(=O)(=O)OCCCCOS(C)(=O)=O,outcome,[9],inactive
same,outcome,[8],inactive
CC(N)=O,outcome,[8],inactive
same,outcome,[5],inactive
COc1cccc([C@H](O)C2CCN(CCc3ccc(F)cc3)CC2)c1OC,AC50,[8],12.5 µM (active)
CCCCCCC(C=O)=Cc1ccccc1,outcome,[8],inactive
CC1(C)CC(N=C=O)CC(C)(CN=C=O)C1 (configuration not stated),outcome,[9],inactive
CCCCC(CC)CN1C(=O)C2C3C=CC(C3)C2C1=O (configuration not stated),outcome,[9],inactive
Cc1cccc(C)c1O,outcome,[9],inactive
NC(=O)N(O)[C@@H]1COc2cc(OCc3ccccc3)ccc21,AC50,[9],12.2 µM (active)
CCOC(=O)[C@H](C)Oc1ccc(Oc2nc3ccc(Cl)cc3o2)cc1,AC50,[9],1.57 µM (active)
same,AC50,[8],15.9 µM (active)
same,AC50,[5],17.4 µM (active)
O=C(O)c1cccnc1,outcome,[9],inactive
CC(O)CC(C)(C)O (configuration not stated),outcome,[9],inactive
O=C1NS(=O)(=O)c2ccccc21,outcome,[8],inactive
NC(=Nc1ccccc1)Nc1ccccc1,outcome,[8],inactive
COC(=O)c1ccc(C(=O)OC)cc1,AC50,[9],25 µM (active)
same,outcome,[12],inactive
C#C[C@]1(O)CC[C@H]2[C@@H]3CCC4=CC(=O)CC[C@@H]4[C@H]3CC[C@@]21C,outcome,[9],inactive
